Experimental data published in ChEMBL document CHEMBL2218924, “A broad activity screen in support of a chemogenomic map for kinase signalling research and drug discovery” (Biochem J, 2013).

Biological target: T1, Serine/threonine-protein kinase D2 (Homo sapiens) (UniProt Q9BZL6)
T1 sequence (whole entry): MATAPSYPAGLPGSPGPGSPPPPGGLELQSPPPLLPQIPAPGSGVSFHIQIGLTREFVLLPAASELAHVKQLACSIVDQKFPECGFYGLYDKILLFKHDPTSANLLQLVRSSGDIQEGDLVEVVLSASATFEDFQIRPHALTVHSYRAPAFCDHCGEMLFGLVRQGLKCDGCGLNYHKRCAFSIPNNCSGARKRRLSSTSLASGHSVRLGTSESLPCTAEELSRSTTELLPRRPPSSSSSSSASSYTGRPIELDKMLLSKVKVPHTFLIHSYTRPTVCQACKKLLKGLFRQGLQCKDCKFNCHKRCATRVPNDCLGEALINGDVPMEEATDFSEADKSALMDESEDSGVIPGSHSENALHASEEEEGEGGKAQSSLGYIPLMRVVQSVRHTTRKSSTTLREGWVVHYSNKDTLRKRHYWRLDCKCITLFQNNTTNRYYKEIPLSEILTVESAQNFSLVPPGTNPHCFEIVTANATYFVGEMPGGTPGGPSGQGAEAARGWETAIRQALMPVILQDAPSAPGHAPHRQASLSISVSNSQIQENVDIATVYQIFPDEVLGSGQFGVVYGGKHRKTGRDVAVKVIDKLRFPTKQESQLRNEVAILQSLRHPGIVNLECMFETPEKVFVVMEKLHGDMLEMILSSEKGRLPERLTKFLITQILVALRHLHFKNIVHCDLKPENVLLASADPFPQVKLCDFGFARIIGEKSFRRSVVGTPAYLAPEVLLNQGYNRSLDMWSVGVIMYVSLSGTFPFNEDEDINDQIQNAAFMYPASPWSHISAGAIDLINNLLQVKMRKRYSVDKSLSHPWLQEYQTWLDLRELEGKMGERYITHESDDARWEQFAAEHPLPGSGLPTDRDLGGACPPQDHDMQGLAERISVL
Conditions: at 1 µM

SMILES	residual activity [%]
CCCC(=O)Oc1ccc2[nH]c(C(=O)c3cc4ccccc4[nH]3)cc2c1	99
CC(C)[C@H](CO)Nc1nc(Nc2cc(N)cc(Cl)c2)c2ncn(C(C)C)c2n1	96
O=C(c1ccccc1)c1ccc(N2CCOCC2)cc1O	96
O=S(=O)(c1cccc2cnccc12)N1CCCNCC1	100
Nc1ncnc2c1c(-c1ccc(Oc3ccccc3)cc1)cn2C1CCCC1	93
O=C1C(Cl)=C(N2C(=O)CCC2=O)C(=O)c2ccccc21	99
O=C1NC(=O)c2c1c1c3ccccc3[nH]c1n1cncc21	90
CC(C)c1nn(-c2c(Cl)cccc2Cl)c2nc(Cc3ccc(OCCO)cc3)[nH]c(=O)c12	95
COc1ccc2c(c1)c(C1=C(c3c[nH]c4ccccc34)C(=O)NC1=O)cn2CCCN(C)C	98
O=c1cc(N2CCOCC2)oc2c1ccc1ccccc12	100
COc1cc2c(cc1OC)-c1n[nH]c(Nc3cccc(F)c3)c1C2	107
O=c1cc(N2CCNCC2)oc2c(-c3ccccc3)cccc12	102
Nc1ncnc2[nH]nc(Nc3ccc(F)cc3)c12	106
NC(=O)Nc1sc(-c2ccc(F)cc2)cc1C(N)=O	100
O=C(O)/C=C/c1cc(Br)c(Br)c(Br)c1Br	102
Cn1sc(=O)n(Cc2ccccc2)c1=O	99
O=C1Nc2ccc(Cl)cc2/C1=C/c1cc(Cl)c(O)c(Cl)c1	98
CC(C)(C)n1nc(Cc2cccc3ccccc23)c2c(N)ncnc21	80
NC(=O)c1ccc(-c2nc(-c3ccc4c(c3)OCCO4)c(-c3ccccn3)[nH]2)cc1	98

Biological target: T1, Serine/threonine-protein kinase D2 (Homo sapiens)
Conditions: at 10 µM

SMILES	residual activity [%]
Nc1n[nH]c2nc3ccccc3nc12	87
CC(C)[C@H](CO)Nc1nc(Nc2cc(N)cc(Cl)c2)c2ncn(C(C)C)c2n1	99
O=C(c1ccccc1)c1ccc(N2CCOCC2)cc1O	100
Nc1ncnc2c1c(-c1ccc(Oc3ccccc3)cc1)cn2C1CCCC1	95
N#Cc1c(NC(=O)c2cccc3ccccc23)sc2c1CCCC2	93
O=C1C(Cl)=C(N2C(=O)CCC2=O)C(=O)c2ccccc21	100
Nc1nccc(-c2c(-c3ccc(F)cc3)ncn2C2CCNCC2)n1	49
O=C1NC(=O)c2c1c1c3ccccc3[nH]c1n1cncc21	42
CSc1nc(-c2ccc(F)cc2)c(-c2ccnc(NC(C)c3ccccc3)c2)[nH]1 (stereo not drawn)	94
CC(C)c1nn(-c2c(Cl)cccc2Cl)c2nc(Cc3ccc(OCCO)cc3)[nH]c(=O)c12	91
COc1ccc2c(c1)c(C1=C(c3c[nH]c4ccccc34)C(=O)NC1=O)cn2CCCN(C)C	102
O=c1cc(N2CCOCC2)oc2c1ccc1ccccc12	94
COc1cc2c(cc1OC)-c1n[nH]c(Nc3cccc(F)c3)c1C2	104
NC(=O)Nc1sc(-c2ccc(F)cc2)cc1C(N)=O	64
O=C(O)/C=C/c1cc(Br)c(Br)c(Br)c1Br	97
Cn1sc(=O)n(Cc2ccccc2)c1=O	93
O=C1Nc2ccc(Cl)cc2/C1=C/c1cc(Cl)c(O)c(Cl)c1	56
CC(C)(C)n1nc(Cc2cccc3ccccc23)c2c(N)ncnc21	24
NC(=O)c1ccc(-c2nc(-c3ccc4c(c3)OCCO4)c(-c3ccccn3)[nH]2)cc1	87
